# Data published in PubChem BioAssay (EPA / NIEHS).
# Results filed as inconclusive are left out. Calls of active or inactive are those of the source. The calls were made as follows, unless noted: active = hit-call score of the fitted dose curve at least 0.9, where 1 is the maximum; inactive = score below 0.9.
# Experiments:
# [1] = CCTE_Harrill_HTTr_Apoptosis_MCF7: CCTE's 6-hour Apoptosis Assessment for the High-Throughput Transcriptomics (HTTr) Platform, in MCF-7 cells cultured in DMEM + 10% fetal bovine serum, Harrill Lab (AID 2284011)
# Method in brief: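 MCF-7 cells in DMEM + 10% FBS exposed 6 h to chemicals over an eight-point dilution series. Caspase-3/7 activation imaged by high-content CellEvent Green staining; fitted bidirectionally versus DMSO.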
# [2] = CCTE_Harrill_HTTr_CellCount_MCF7: CCTE's Cell Proliferation Assessment for the High-Throughput Transcriptomics (HTTr) Platform, Harrill Lab (AID 2284012; active = hit-call score of the fitted dose curve at least 0.9, where 1 is the maximum;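 also: count of Hoechst-stained nuclei per well by high-content imaging in MCF-7 cells; cells exposed to compound for six hours; intended direction is loss of nuclei count meaning fewer cells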)
# Method in brief: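 For this full-screen endpoint, MCF-7 cultures received eight compound dilutions for six hours. Well nuclei counts from Hoechst imaging were analyzed relative to DMSO.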
structure (smiles),measurement,setting,value
O=C(O)CCCOC(=O)c1ccccc1C(=O)O,outcome,[1],inactive
same,outcome,[2],inactive
